Our source for the composite z-score and z-score values is PubChem BioAssay.

Molecules are shown by their SMILES. Calls of active or inactive are those of the source. Unless noted, no rule for the calls is given here.

A short description of test [1]: compounds binding Alexa647 anti-His antibody – biochemical, small-molecule microarray, 635 nm fluorescence, artefact control for SMM control protein annotation, primary screen (AID 1128).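 Also: score merges feature fluorescence with signal-to-noise for each printed compound spot.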 The following applies: higher = more signal.
Test [2] concerns Human papillomavirus type 1a E7 protein (residues 1-88). In words: HPV1a E7 small-molecule binders, primary screen, biochemical, small-molecule microarray, residues 1-88, 635 nm (AID 1129). The following applies: small-molecule microarray binding, fluorescence 635 nm; higher = more signal.
For test [3], the target named is Focal adhesion kinase 1 (Homo sapiens) (UniProt Q05397). In words: PTK2 protein binding on printed compound slides – biochemical, small-molecule microarray, 635/667 nm fluorescence, BSA, DTT, primary screen (AID 1130).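 Also: composite of spot emission at 667 nm and signal to noise over triplicate slides.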 The following applies: 635 nm fluorescence, higher = more signal.
Focal adhesion kinase 1 (Homo sapiens), sequence (Q05397 whole entry, looked up): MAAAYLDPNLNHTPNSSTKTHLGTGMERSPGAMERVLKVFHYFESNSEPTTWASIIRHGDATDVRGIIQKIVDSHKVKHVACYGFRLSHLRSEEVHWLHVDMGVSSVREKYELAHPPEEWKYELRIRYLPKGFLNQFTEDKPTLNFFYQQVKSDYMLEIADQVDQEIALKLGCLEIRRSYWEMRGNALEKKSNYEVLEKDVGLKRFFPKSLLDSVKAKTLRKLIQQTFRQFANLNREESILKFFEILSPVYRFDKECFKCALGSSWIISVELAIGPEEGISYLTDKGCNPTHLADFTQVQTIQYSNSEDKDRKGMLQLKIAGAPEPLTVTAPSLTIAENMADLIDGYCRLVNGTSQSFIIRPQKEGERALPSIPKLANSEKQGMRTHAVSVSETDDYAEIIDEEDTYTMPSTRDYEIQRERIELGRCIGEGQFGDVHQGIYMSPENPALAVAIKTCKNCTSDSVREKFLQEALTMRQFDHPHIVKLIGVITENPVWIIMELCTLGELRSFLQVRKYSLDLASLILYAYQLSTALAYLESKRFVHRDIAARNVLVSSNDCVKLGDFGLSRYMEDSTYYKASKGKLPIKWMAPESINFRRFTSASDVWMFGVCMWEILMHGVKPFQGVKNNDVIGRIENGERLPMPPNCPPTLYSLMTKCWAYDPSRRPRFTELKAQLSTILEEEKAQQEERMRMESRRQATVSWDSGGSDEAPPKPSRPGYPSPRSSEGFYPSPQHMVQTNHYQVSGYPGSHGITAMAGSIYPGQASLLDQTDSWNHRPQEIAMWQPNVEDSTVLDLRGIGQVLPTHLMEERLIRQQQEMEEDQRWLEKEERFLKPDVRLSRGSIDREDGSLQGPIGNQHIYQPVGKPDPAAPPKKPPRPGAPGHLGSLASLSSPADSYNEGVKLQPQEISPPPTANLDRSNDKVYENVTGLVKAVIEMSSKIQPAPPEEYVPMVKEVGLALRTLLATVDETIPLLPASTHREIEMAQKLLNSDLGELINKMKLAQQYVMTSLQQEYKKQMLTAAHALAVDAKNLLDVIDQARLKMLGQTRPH
Test [4] relates to Fibrinogen (Alexa647-labelled). In words: Alexa647-fibrinogen binding to printed small molecules – biochemical, small-molecule microarray, 635/667 nm fluorescence, artefact control for SMM control-protein annotation, profiling panel (AID 1131).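 Also: z-score merges 667 nm fluorescence with per-spot signal-to-noise over triplicate slides.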 The following applies: fibrinogen-A647 binding fluorescence, higher = more signal.
In test [5] the target is Follistatin (Homo sapiens) (UniProt P19883). In words: FST protein binding to printed compounds – biochemical, small-molecule microarray, 635/667 nm fluorescence, primary screen (AID 1132). The following applies: 635 nm fluorescence, higher = more signal.
Follistatin (Homo sapiens), sequence (P19883 whole entry, looked up): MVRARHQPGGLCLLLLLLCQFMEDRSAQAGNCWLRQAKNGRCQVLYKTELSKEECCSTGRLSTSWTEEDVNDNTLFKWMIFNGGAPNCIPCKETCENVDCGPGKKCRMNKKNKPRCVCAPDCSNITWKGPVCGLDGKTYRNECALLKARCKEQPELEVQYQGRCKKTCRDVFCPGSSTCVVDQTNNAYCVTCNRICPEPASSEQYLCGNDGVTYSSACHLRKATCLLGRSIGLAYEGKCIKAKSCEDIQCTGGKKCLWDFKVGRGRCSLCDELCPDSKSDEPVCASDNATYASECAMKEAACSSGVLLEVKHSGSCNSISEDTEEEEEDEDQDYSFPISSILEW
Test [6] addresses Fibroblast growth factor 2 (Homo sapiens) (UniProt P09038). In words: basic fibroblast growth factor binding to printed compounds – biochemical, small-molecule microarray, 635/667 nm fluorescence, primary screen (AID 1133). The following applies: FGF2, fluorescence 635/667, higher = more signal.
Test [7] in a line: JC-1 mitochondrial potential readout, lung cancer cells – cell-based, A549, JC-1 fluorescence, basal, 24 h, 100 nL, profiling panel (AID 1138).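 Also: A549 lung adenocarcinoma cells under basal conditions with no added stimulus; test concentration not given here.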 The following applies: higher = more signal.
Another test deals with Lefty1. In words: Lefty1 protein binding to printed compounds – biochemical, small-molecule microarray, 635/667 nm fluorescence, primary screen (AID 1139). The following applies: fluorescence 635/667, higher = more signal.
Test [8] relates to wheat germ agglutinin (Triticum aestivum), Alexa647-labelled. In words: Alexa647-WGA lectin binding to printed small molecules – biochemical, small-molecule microarray, 635/667 nm fluorescence, artefact control for SMM control-protein annotation, profiling panel (AID 1140).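 Also: score merges 667 nm feature emission with signal to noise over triplicate slides.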 The following applies: WGA-A647 binding, 635 nm fluorescence, higher = more signal.
The target of test [9] is Luciferin 4-monooxygenase (Photinus pyralis) (UniProt P08659). In words: inhibition of purified Photinus pyralis luciferase – biochemical, luminescence, purified enzyme, 2006 set, primary screen (AID 1141).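 Also: cell-free assay with purified firefly luciferase at 100 ng per well in PBS; test concentration not given here.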 The following applies: purified firefly luciferase, SteadyGlo luminescence, 30 min; higher = more signal, called active from +8 up or from −8 down.
Luciferin 4-monooxygenase (Photinus pyralis), sequence (P08659 whole entry, looked up): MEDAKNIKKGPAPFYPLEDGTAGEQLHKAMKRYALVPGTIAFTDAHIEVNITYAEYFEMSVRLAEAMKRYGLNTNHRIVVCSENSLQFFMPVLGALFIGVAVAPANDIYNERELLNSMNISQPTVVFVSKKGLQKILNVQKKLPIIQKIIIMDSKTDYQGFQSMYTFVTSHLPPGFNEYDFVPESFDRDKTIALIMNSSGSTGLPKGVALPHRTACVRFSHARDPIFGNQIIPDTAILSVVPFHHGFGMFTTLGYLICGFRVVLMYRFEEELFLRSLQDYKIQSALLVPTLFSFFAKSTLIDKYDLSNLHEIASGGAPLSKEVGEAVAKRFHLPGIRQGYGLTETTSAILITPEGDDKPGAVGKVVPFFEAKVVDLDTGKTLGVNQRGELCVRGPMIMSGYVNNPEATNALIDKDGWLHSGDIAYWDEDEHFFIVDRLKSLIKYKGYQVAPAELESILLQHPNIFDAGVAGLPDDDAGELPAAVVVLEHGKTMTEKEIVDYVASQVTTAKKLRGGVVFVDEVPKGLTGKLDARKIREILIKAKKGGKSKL
Test [10] deals with Wnt5a (protein binding on small-molecule microarray). Put plainly: small molecules binding Wnt5a protein – biophysical, small-molecule microarray, 635/667 nm fluorescence, primary screen (AID 1142).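 Also: fluorescence read at 667 nm with signal to noise per printed feature.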 The following applies: 635 nm fluorescence, higher = more signal.
Test [11] can be described thus: ATP-based viability of Huh7 replicon cells – cell-based, CellTiter-Glo luminescence, basal, 48 h, cytotoxicity control for HCV replication inhibitor project, primary screen (AID 1143).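 Also: Huh7 hepatoma cells carrying a hepatitis C replication reporter with no stimulus; test concentration not given here.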 The following applies: higher = more signal, called active from +8 up or from −8 down.
The nature of test [12]: Pseudomonas biofilm growth suppression – PAO1 strain, BacTiter-Glo luminescence, LB-PBS, primary screen (AID 1144). The following applies: P. aeruginosa PAO1 biofilm, 12 h, higher = more signal.
Test [13] is described as follows: basal CRE-LacZ reporter activity in PC12 – cell-based, unstimulated, primary screen (AID 1145). The following applies: no forskolin, luminescence, 4.5 h, higher = more signal, called active from +8 up or from −8 down.
Test [14] can be described thus: forskolin-driven CRE-LacZ activity in PC12 – cell-based, CRE-LacZ reporter, forskolin-stimulated, primary screen (AID 1146).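 Also: PC12 cells with 6xCRE LacZ reporter stimulated by forskolin 10 µM; beta-galactosidase reporter signal reflecting CREB driven transcription.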 The following applies: luminescence, 4.5 h, higher = more signal, called active from +8 up or from −8 down.
The target in test [15] is Streptavidin (Streptomyces avidinii) (UniProt P22629). In words: compounds binding control protein streptavidin – biophysical, small-molecule microarray, 635/667 nm fluorescence, artefact control for SMM compound annotation, primary screen (AID 1147).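 Also: signal reflects streptavidin binding to arrayed compounds as a control protein.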 The following applies: higher = more signal.
Streptavidin (Streptomyces avidinii), sequence (P22629 whole entry, looked up): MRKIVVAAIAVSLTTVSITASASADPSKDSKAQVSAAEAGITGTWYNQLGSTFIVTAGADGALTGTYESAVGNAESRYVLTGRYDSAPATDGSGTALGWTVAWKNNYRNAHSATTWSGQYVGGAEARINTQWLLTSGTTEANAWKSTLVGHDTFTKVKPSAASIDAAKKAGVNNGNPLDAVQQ
Test [16] is described as follows: probe aInhba binding on compound microarray – biochemical, small-molecule microarray, 635/667 nm fluorescence, primary screen (AID 1148).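 Also: score merges 667nm spot fluorescence with signal-to-noise for antibody binding to printed compounds.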 The following applies: higher = more signal.
For test [17], the target named is Torsin-1A (Homo sapiens) (UniProt O14656). Put plainly: TOR1A wild-type binding on microarray – cell lysate, small-molecule microarray, lysate, 635/667 nm, primary screen (AID 1149). The following applies: COS7 hTOR1A-WT lysate, 635 nm fluorescence, higher = more signal.
Torsin-1A (Homo sapiens), sequence (O14656 whole entry, looked up): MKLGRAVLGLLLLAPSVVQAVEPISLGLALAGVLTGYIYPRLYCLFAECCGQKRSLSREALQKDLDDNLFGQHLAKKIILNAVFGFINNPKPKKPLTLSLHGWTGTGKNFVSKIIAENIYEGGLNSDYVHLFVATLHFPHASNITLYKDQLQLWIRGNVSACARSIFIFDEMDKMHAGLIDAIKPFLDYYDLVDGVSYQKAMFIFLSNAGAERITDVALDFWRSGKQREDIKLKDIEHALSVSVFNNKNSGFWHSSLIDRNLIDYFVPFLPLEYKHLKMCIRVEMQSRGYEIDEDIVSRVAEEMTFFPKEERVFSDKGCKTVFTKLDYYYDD
Test [18] has the same target. In words: torsin A mutant lysate binding on microarrays – cell lysate, small-molecule microarray, COS7 lysate, 635/667 nm fluorescence, primary screen (AID 1150).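 Also: score pools 667 nm emission and signal to noise measuring lysate protein binding.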 The following applies: COS7 hTOR1A mutant lysate, 635 nm fluorescence, higher = more signal.
Test [19] relates to Sonic hedgehog protein (Shh). In words: Sonic hedgehog microarray binding compounds – biochemical, small-molecule microarray, 635/667 nm fluorescence, primary screen (AID 1151).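 Also: Shh protein binding to compounds spotted on small-molecule microarray slides; score combines spot fluorescence intensity with signal-to-noise across triplicate slides.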 The following applies: 635 nm fluorescence, higher = more signal.

Fibroblast growth factor 2 (Homo sapiens), sequence (P09038 whole entry, looked up): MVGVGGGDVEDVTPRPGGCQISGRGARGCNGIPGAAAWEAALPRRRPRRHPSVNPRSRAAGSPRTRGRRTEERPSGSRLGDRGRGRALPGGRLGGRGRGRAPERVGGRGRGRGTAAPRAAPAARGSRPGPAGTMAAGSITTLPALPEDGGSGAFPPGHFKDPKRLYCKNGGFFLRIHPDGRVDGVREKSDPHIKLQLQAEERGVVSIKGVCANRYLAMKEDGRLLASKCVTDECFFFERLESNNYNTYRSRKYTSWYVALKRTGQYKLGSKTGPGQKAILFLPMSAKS

For `CN(C)CCCNC(=O)[C@@H]1c2ccccc2C(=O)N(Cc2ccccc2)[C@H]1c1ccc(CO)cc1`, the composite z-score in [1] was 0.514; in [2], -0.958; in [3], -0.193; in test [4], -0.355; in test [5], -0.242; in [6], -0.158. The composite z-score in the test on Lefty1 is -0.201; in [8] it was -0.0107; in test [10] it was -0.142; in test [15] it was -0.844; in [16], -0.128; in the test with Torsin-1A (Homo sapiens) [17] it was -0.146. For the same compound, the composite z-score in the test with Torsin-1A (Homo sapiens) [18] is -0.725; in test [19] it was -0.336. Besides, the z-score in test [7] was 1.85; in test [9], -0.784 (inactive); in test [11] it was 0.143 (inactive); in [12], 0.596 (inactive); in test [13] it was -0.295 (inactive); in [14] it was -0.877 (inactive).

`CN1C(=O)C2C=CC(C(O)c3ccc(I)cc3)N(NC(=O)OC(C)(C)C)C2C1=O` (stereo not given): the composite z-score was 0.131 in test [1]; 1.25 in [2]; 0.739 in [3]; 0.974 in [4]; 0.669 in [5]; -0.0956 in test [6]. In addition, the composite z-score in the test on Lefty1 was -0.119; in [8] it was 0.743; in test [10], 0.0527; in [15], 0.323; in test [16], 0.274; with Torsin-1A (Homo sapiens) [17] it was -0.042. For the same compound, the composite z-score in the test with Torsin-1A (Homo sapiens) [18] was 0.447; in test [19], -0.436. Besides, the z-score in test [7] was -0.317; in test [9], 0.607 (inactive); in test [11], 0.6 (inactive); in [12], 0.155 (inactive); in [13], -0.515 (inactive); in [14], 0.699 (inactive).

For the compound `O=C(NN=C1C[C@@H](O)[C@@H](O)[C@@H]2[C@@H]3C(=O)N(c4ccc(F)cc4F)C(=O)[C@@H]3CC[C@@H]12)OCc1ccccc1`, the composite z-score was 0.419 in test [1]; 0.117 in [2]; -0.179 in [3]; 0.723 in test [4]; 0.385 in [5]; -0.191 in test [6]. In addition, the composite z-score was 0.341 with Lefty1; 0.336 in test [8]; -0.132 in [10]; 0.98 in test [15]; -0.128 in test [16]; 0.871 in the test with Torsin-1A (Homo sapiens) [17]. For the same compound, the composite z-score is 0.464 in the test with Torsin-1A (Homo sapiens) [18] and -0.33 in test [19]. Further, the z-score in test [7] is -0.281; in test [9], 0.894 (inactive); in [11], 0.375 (inactive); in [12], 1.21 (inactive); in test [13] it was 0.16 (inactive); in test [14], 0.829 (inactive).

Consider `CCN1C(=O)[C@H]2[C@H]3[C@H](O)[C@H](O)CC(=NOC(C)CN4CCCCc5nc(C)c(C)cc54)[C@@H]3CC[C@H]2C1=O` (stereo not given in full), for which the composite z-score in test [1] was 2.1; in [2] it was 0.0084; in test [3] it was 0.167; in test [4], -0.323; in [5], 0.861; in test [6], 0.541. Further, the composite z-score is 0.672 with Lefty1; 0.0283 in test [8]; 0.185 in test [10]; -0.0098 in test [15]; -0.024 in [16]; 0.763 in the test with Torsin-1A (Homo sapiens) [17]. Further, the values for the composite z-score (in the test with Torsin-1A (Homo sapiens) [18]; in test [19]) were 0.769 and 0.809, respectively. The z-score is 0.0743 in test [7]; 0.161 (inactive) in [9]; 0.06 (inactive) in test [11]; 1.07 (inactive) in test [12]; 0.778 (inactive) in test [13]; 0.618 (inactive) in [14].

For the compound `CO[C@H]1COC(=O)[C@@H]2CCCN2C(=O)CC=C[C@@H](C)[C@H](OC)COC(=O)CC=C[C@@H]1C`, the composite z-score in test [1] is -0.287; in [2], -0.52; in [3], -0.0405; in test [4], -0.624; in [5] it was 1.36; in [6], 1.21. For the same compound, the composite z-score in the test with Lefty1 is 1.62; in test [8] it was -0.705; in [10], 0.191; in [15], -0.689; in [16] it was -0.0858; in the test with Torsin-1A (Homo sapiens) [17], 1.49. Also, the composite z-score with Torsin-1A (Homo sapiens) [18] is 1.27; in [19], 1.98. Moreover, the z-score is 1.59 in test [7]; -1.87 (inactive) in test [9]; -1.32 (inactive) in test [11]; -1.11 (inactive) in [12]; 2.42 (inactive) in test [13]; 0.104 (inactive) in test [14].
